# A selection: hits, their analogues and other compounds. The true share with any hit is near 9%.
# JMJD2A Tudor inh: qHTS Assay for Inhibitors of JMJD2A-Tudor Domain; Lysine-specific demethylase 4A (Homo sapiens), O75164; AlphaScreen JMJD2A-Tudor / H3K4me3 peptide binding; hit rate 4.4% among 390,000; Potency, µM (series often up to 114 µM), for the others: top-dose activity change, negative = inhibition, usual class: inhibitors; note: % is set by controls: 0 for no effect and ±100 for the full control effect; nearly all actives have a fitted effect of over 50% in size
# HP1b binding inh: HTS for Inhibitors of HP1-beta Chromodomain Interactions with Methylated Histone Tails | Chromobox protein homolog 1 (Homo sapiens), P83916 | AlphaScreen HP1-beta / biotin-H3K9me3 peptide binding | Potency, µM (titrated, usually from 114 µM), for the others: at the top dose activity change, negative = inhibition, usual class: inhibitors | hit rate 0.56% among 390,000 | AID 540317, 2011; note: nearly all actives have a fitted effect of over 70% in size
# Target sequence (P83916 whole entry, looked up): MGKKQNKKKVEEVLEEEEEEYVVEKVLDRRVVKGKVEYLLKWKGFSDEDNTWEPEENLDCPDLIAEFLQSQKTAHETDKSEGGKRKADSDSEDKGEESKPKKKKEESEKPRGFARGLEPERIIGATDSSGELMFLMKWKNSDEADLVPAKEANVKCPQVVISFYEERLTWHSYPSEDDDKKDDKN
#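 AlphaScreen: HP1-beta (50 nM) preformed 30 min with biotin-H3(1-18)K9me3 peptide (50 nM) in PBS pH 7.4, 0.01% Tween-20. Compound added for 30 min at RT, then streptavidin donor/nickel chelate acceptor beads (10 ug/mL) for 30 min.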
# ALOX12 inh: Primary qHTS assay for inhibitors of human arachidonate 12S-lipoxygenase (ALOX12): Round 2; Polyunsaturated fatty acid lipoxygenase ALOX12 (Homo sapiens), P18054; purified 12hLO, xylenol orange hydroperoxide absorbance; Potency, µM (series often up to 108 µM), for inactives: at the top dose activity change, negative = inhibition, most hits filed as inhibitors; hit rate 1.1% among 580,000; AID 1671190, 2021; note: % is set by controls: 0 for no effect and ±100 for the full control effect
#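 Purified human 12hLO (150 nM final) in 25 mM Hepes, 0.01% Triton X-100, pH 7.0 was preincubated 15 min at room temperature with compound. Then 40 uM arachidonic acid was added, 30 min. Hydroperoxide was read by Fe-XO absorbance ratio 573/405 nm.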
# PLK1 PBD block: qHTS for Inhibitors of PLK1-PDB (polo-like kinase 1 - polo-box domain): Primary Screen; Potency, µM, without a hit: max response, negative = inhibition, hits mostly inhibitors; Plk1 PBD binding of FITC phosphopeptide, fluorescence polarization; Serine/threonine-protein kinase PLK1 (Homo sapiens), P53350; hit rate 2.8% among 360,000; note: series mostly up to about 57 µM; % is set by controls: 0 for no effect and ±100 for the full control effect; nearly all actives have a fitted effect of over 65% in size
# G9a block: qHTS Assay for Inhibitors of Histone Lysine Methyltransferase G9a; Histone-lysine N-methyltransferase EHMT2 (Homo sapiens), Q96KQ7; G9a H3K9 monomethylation, AlphaScreen, 2 h; Potency, µM (series often up to 102 µM), without a hit: at the top dose activity, negative = inhibition, hits mostly inhibitors; hit rate 8.8% among 350,000; note: % is set by controls: 0 for no effect and ±100 for the full control effect; nearly all actives have a fitted effect of over 75% in size
# Target sequence (Q96KQ7 913-1193 limits assumed): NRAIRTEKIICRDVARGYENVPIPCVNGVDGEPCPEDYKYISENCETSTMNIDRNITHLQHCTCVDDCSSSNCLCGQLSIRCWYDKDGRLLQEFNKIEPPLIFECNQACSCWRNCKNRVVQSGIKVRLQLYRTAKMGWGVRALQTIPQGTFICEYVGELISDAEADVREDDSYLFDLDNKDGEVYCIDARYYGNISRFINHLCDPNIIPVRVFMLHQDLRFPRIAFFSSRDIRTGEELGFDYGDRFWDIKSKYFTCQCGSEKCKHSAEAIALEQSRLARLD
#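 G9a (20 nM) preincubated 15 min RT with compounds, then 500 nM biotinylated H3K9 peptide and 20 uM SAM added; 2 h RT reaction. Monomethyl-H3K9 product detected by AlphaScreen with anti-H3K9me1 antibody, streptavidin donor and anti-rabbit IgG acceptor beads.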
# BAZ2B inh: qHTS Assay for Inhibitors of BAZ2B. AlphaScreen BAZ2B-H3K14Ac peptide displacement. Potency, µM (series often up to 114 µM), without a hit: top-dose activity change, negative = inhibition, usual class: inhibitors. hit rate 4.4% among 360,000. AID 504333, 2011; note: % is set by controls: 0 for no effect and ±100 for the full control effect; nearly all actives have a fitted effect of over 60% in size
#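 Multi-concentration screen (max 110 uM) measuring displacement of acetylated histone H3 peptide from BAZ2B by AlphaScreen, using 50 nM protein, 50 nM peptide and 10 ug/mL streptavidin donor plus Ni-chelate acceptor beads.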
# * hit, by the source's call; ? = inconclusive; . = not tested or not shown; ! = a repeat was not active; [ ] = remark or other dose. Calls come from the whole dose curve; as a rule, active = well fitted curve in the direction sought with a large enough effect; inconclusive = small, poorly fitted or top-dose-only effect, or another doubt; inactive = no such curve, though single readings can be large; an effect the other way counts as inactive or inconclusive. Potency is the fitted concentration of half-maximal effect.
SMILES,JMJD2A Tudor inh,HP1b binding inh,ALOX12 inh,PLK1 PBD block,G9a block,BAZ2B inh
CCn1c(C)c(C)c2cc(C(=O)NCc3cccc(C)c3)ccc21,?,-3.5%,-6.6%,.,?,-36.7%
CCOC(N)=O,.,.,.,.,-31.2%[2.33 µM],.
Cc1cc(C)nc(NS(=O)(=O)c2ccc(NS(=O)(=O)c3ccc(C#N)cc3)cc2)n1,4.8%,12.4%,0.7%,-0.8%,?,-17.9%
C=CCN1C(=O)/C(=c2\sc3nc(=O)c(Cc4ccccc4)nn3c2=O)c2ccccc21,56.2µM*,?,?,13.4µM*,.,?
O=C(NCCc1ccccc1)N1CCC(N2CC3CC(C2)[C@H]2CCCC(=O)N2C3)CC1 (stereo not given in full),.,.,-2.0%,.,.,.
Cc1ccc(/C=C/S(=O)(=O)NCC(=O)O)cc1,2.4%,23.6%,-27.2%,-2.5%,?,-27.3%
CC1(C)[C@@H]2CC[C@]1(C)[C@@H](OC(=O)CSC#N)C2,.,.,.,.,19.1%[59 µM],.
CCCOc1ccc(N2C(=O)CC(NCc3cccnc3)C2=O)cc1 (stereo not given),-16.7%,5.9%,-5.0%,-6.0%,.,1.3%
CCNC(=O)N[C@@H]1C=C[C@@H](c2c(C)nn(-c3ccc(F)cc3)c2C)C1,.,.,8.7%[176 µM],.,.,.
COc1ccc(NC(=O)CCNS(=O)(=O)c2ccc3c(c2)c(=O)n(C)c(=O)n3C)c(OC)c1,-14.3%,18.0%,4.8%,-9.9%,6.1%,-4.9%
CCn1nnnc1SCC(=O)N1CCCc2ccccc21,?,-9.7%,47.3%,26.7µM*,2.6%[59 µM],-3.5%
Cc1ccc(S(=O)(=O)NNC(=O)c2ccc(F)cc2)cc1,-3.1%,18.4%,?,-4.4%,.,-8.8%
Cc1cc(OC(C)C(=O)NCc2ccncc2)c2c(C)c(C)c(=O)oc2c1 (stereo not given),?,61.7%,-4.9%,11.9µM*,40.0%,-7.1%
CCc1cccc(C)c1NC(=O)CSc1nnc(Cc2csc(C)n2)o1,-6.9%,6.6%,-23.0%,-7.9%,?,-0.5%
COC(=O)NNC(=O)C1CCC(C(=O)NNC(=O)OC)CC1 (stereo not given),-0.3%,49.3%,6.7%,?,-3.3%,3.0%
O=C(CCC(=O)N1CCSc2ccccc21)NCc1cccc(Br)c1,-10.6%,46.7%,448.6%,-6.2%,.,17.1%
C[C@@H](NS(C)(=O)=O)c1onc(-c2cccnc2)c1C(=O)O,.,.,56.2µM*,.,.,.
Cc1ccc(-c2cc(C(=O)Nc3nnc(C4CC4)s3)c3ccccc3n2)o1,.,.,7.94µM*,.,.,.
C#CCOCCOCCOCCNc1nc(N2CCOCC2)nc(N2CCN(C(=O)[C@H](CO)n3cc([C@@H](N)C(C)C)nn3)CC2)n1,-11.3%,36.6%,-0.4%,6.0%,.,.
Cc1c(C(=O)O)sc(=S)n1-c1ccccc1,-16.5%,46.8%,?,-9.3%,-5.9%,-9.2%
CCc1ccc(-c2nnn(CC(=O)c3ccccc3F)n2)cc1,.,.,-29.4%,.,.,.
CN(c1ccc(O)cc1)c1nc(-c2ccccc2)cs1,-24.0%,-7.9%,?,-3.8%,?,50.1µM*
C#CCOCCOCCOCCNc1nc(N2CCN(C(=O)[C@H](CCCN=C(N)N)n3cc(C(N)[C@@H](C)CC)nn3)CC2)nc(N2CCN(C(=O)[C@H](CCCCN)n3cc([C@@H](N)CC(N)=O)nn3)CC2)n1 (stereo not given in full),89.1µM*,32.7%,-27.2%,-12.7%,.,.
Cc1ccc(CNC(=O)c2ccc(N3CCc4ccccc43)c([N+](=O)[O-])c2)cc1,8.91µM*,31.6µM*,14.9%,-6.5%,8.91µM*,10µM*
Cc1[nH]c(=S)c(C#N)c(-c2ccccc2)c1C(=O)Nc1ccccc1,79.4µM*,-2.6%,?,?,?,-14.7%
CC1=NN(C(N)=S)C(=O)C1N=Nc1ccccc1O (stereo not given),56.2µM*,46.9%,0.0%,-7.0%,.,50.1µM*

# Bioassay records: PubChem, National Center for Advancing Translational Sciences (NCATS)
